Screen size: about 5,500 compounds; about 2,000 (36%) were called active. About 18% were inconclusive and are not listed. Cut-off read from the data, not from the text of the source: active = normalized growth mostly below about 0.91 (no sharp cut-off); inconclusive = no clear call, values can overlap the other calls; inactive = mostly above about 0.92. Some of the results follow.
Experiment: chemical genetic growth profiling, strain panel (AID 1159580);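 note: tested at 20 µM; growth read once vehicle control cultures reached saturation at 30 °C; 1 = growth at the plate median or of vehicle wells; lower values mean less growth of the strain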
Settings: growth OD

Measured: normalized growth

c1ccc2c(CC3=NCCN3)cccc2c1
inactive: S. cerevisiae deletion strains, locus YJR075W, strain HOC1, hits give low values 1 | S. cerevisiae deletion strains, locus YKL009W, strain mrt4, hits give low values 1.01 | S. cerevisiae deletion strains, locus YKL068W, hits give low values 1.01 | S. cerevisiae deletion strains, locus YKL085W, strain MDH1 (second series), hits give low values 1.02 | S. cerevisiae deletion strains, locus YKL085W, strain MDH1, hits give low values 1.02 | S. cerevisiae deletion strains, locus YKL160W, strain elf1, hits give low values 0.984 | S. cerevisiae deletion strains, locus YKL190W, strain CNB1, hits give low values 1 | S. cerevisiae deletion strains, locus YKR001C, strain vps1, hits give low values 1.01 | S. cerevisiae deletion strains, locus YKR026C, strain gcn3, hits give low values 0.984 | S. cerevisiae deletion strains, locus YKR091W, strain srl3, hits give low values 0.98 | S. cerevisiae deletion strains, locus YLL001W, strain dnm1, hits give low values 0.986 | S. cerevisiae deletion strains, locus YLL026W, hits give low values 0.997 | S. cerevisiae deletion strains, locus YLL041C, strain sdh2, hits give low values 0.972 | S. cerevisiae deletion strains, locus YLR027C, strain aat2, hits give low values 0.973 | S. cerevisiae deletion strains, locus YLR039C, strain RIC1, hits give low values 1.04 | S. cerevisiae deletion strains, locus YLR058C, strain SHM2, hits give low values 1.01 | S. cerevisiae deletion strains, locus YLR102C, strain apc9, hits give low values 1.02 | S. cerevisiae deletion strains, locus YLR113W, strain HOG1, hits give low values 0.991 | S. cerevisiae deletion strains, locus YLR221C, strain rsa3, hits give low values 0.995 | S. cerevisiae deletion strains, locus YLR258W, strain gsy2, hits give low values 0.991 | S. cerevisiae deletion strains, locus YLR262C, strain YPT6 (second series), hits give low values 0.97 | S. cerevisiae deletion strains, locus YLR262C, strain YPT6, hits give low values 1.03 | S. cerevisiae deletion strains, locus YLR268W, strain sec22, hits give low values 1.02 | S. cerevisiae deletion strains, locus YLR320W, strain mms22, hits give low values 0.979 | S. cerevisiae deletion strains, locus YLR330W, strain CHS5, hits give low values 1.01 | S. cerevisiae deletion strains, locus YLR342W, strain FKS1 (second series), hits give low values 1.03 | S. cerevisiae deletion strains, locus YLR342W, strain FKS1, hits give low values 0.971 | S. cerevisiae deletion strains, locus YLR357W, strain rsc2, hits give low values 0.942 | S. cerevisiae deletion strains, locus YLR370C, strain arc18, hits give low values 0.978 | S. cerevisiae deletion strains, locus YLR371W, strain rom2, hits give low values 1.04 | S. cerevisiae deletion strains, locus YLR384C, strain iki3, hits give low values 0.962 | S. cerevisiae deletion strains, locus YLR418C, strain cdc73, hits give low values 1.02 | S. cerevisiae deletion strains, locus YML016C, strain PPZ1, hits give low values 1.01 | S. cerevisiae deletion strains, locus YML032C, strain rad52, hits give low values 1.03 | S. cerevisiae deletion strains, locus YML120C, strain ndi1, hits give low values 0.977 | S. cerevisiae deletion strains, locus YML124C, strain tub3, hits give low values 1.02 | S. cerevisiae deletion strains, locus YMR058W, strain fet3, hits give low values 0.976 | S. cerevisiae deletion strains, locus YMR078C, strain ctf18, hits give low values 1.02 | S. cerevisiae deletion strains, locus YMR125W, strain sto1, hits give low values 0.938 | S. cerevisiae deletion strains, locus YMR129W, hits give low values 0.96 | S. cerevisiae deletion strains, locus YMR205C, strain PFK2, hits give low values 0.987 | S. cerevisiae deletion strains, locus YMR223W, strain ubp8, hits give low values 1.01 | S. cerevisiae deletion strains, locus YMR231W, strain pep5, hits give low values 0.981 | S. cerevisiae deletion strains, locus YMR263W, strain SAP30, hits give low values 1 | S. cerevisiae deletion strains, locus YMR307W, strain GAS1, hits give low values 1.01 | S. cerevisiae deletion strains, locus YNL067W, strain RPL9B, hits give low values 1 | S. cerevisiae deletion strains, locus YNL071W, strain lat1, hits give low values 0.961 | S. cerevisiae deletion strains, locus YNL128W, strain TEP1, hits give low values 1.01 | S. cerevisiae deletion strains, locus YNL153C, strain GIM3, hits give low values 1 | S. cerevisiae deletion strains, locus YNL183C, strain NPR1, hits give low values 0.957 | S. cerevisiae deletion strains, locus YNL209W, strain ssb2, hits give low values 0.968 | S. cerevisiae deletion strains, locus YNL233W, strain BNI4, hits give low values 1.01 | S. cerevisiae deletion strains, locus YNL248C, strain rpa49, hits give low values 0.963 | S. cerevisiae deletion strains, locus YNL250W, strain rad50, hits give low values 1.02 | S. cerevisiae deletion strains, locus YNL271C, strain bni1, hits give low values 1.02 | S. cerevisiae deletion strains, locus YNL298W, strain CLA4, hits give low values 1.01 | S. cerevisiae deletion strains, locus YNL307C, strain MCK1, hits give low values 1.03 | S. cerevisiae deletion strains, locus YNL322C, strain KRE1 (second series), hits give low values 0.958 | S. cerevisiae deletion strains, locus YNL322C, strain KRE1, hits give low values 1 | S. cerevisiae deletion strains, locus YNR049C, strain mso1, hits give low values 0.982 | S. cerevisiae deletion strains, locus YNR052C, strain pop2, hits give low values 1.02 | S. cerevisiae deletion strains, locus YOL006C, strain TOP1, hits give low values 1.03 | S. cerevisiae deletion strains, locus YOL012C, strain htz1 0.662 | S. cerevisiae deletion strains, locus YOL147C, strain pex11, hits give low values 1.02 | S. cerevisiae deletion strains, locus YOR001W, strain rrp6, hits give low values 0.934 | S. cerevisiae deletion strains, locus YOR061W, strain CKA2, hits give low values 1.01 | S. cerevisiae deletion strains, locus YOR069W, strain VPS5, hits give low values 1 | S. cerevisiae deletion strains, locus YOR070C, strain gyp1, hits give low values 1.01 | S. cerevisiae deletion strains, locus YOR080W, strain dia2, hits give low values 0.965 | S. cerevisiae deletion strains, locus YOR083W, strain WHI5, hits give low values 0.994 | S. cerevisiae deletion strains, locus YOR106W, strain vam3, hits give low values 0.97 | S. cerevisiae deletion strains, locus YOR136W, strain idh2, hits give low values 1.02 | S. cerevisiae deletion strains, locus YOR144C, strain elg1, hits give low values 1.02 | S. cerevisiae deletion strains, locus YOR184W, strain ser1, hits give low values 1.02 | S. cerevisiae deletion strains, locus YOR231W, strain MKK1, hits give low values 1.02 | S. cerevisiae deletion strains, locus YOR265W, strain rbl2, hits give low values 0.987 | S. cerevisiae deletion strains, locus YOR270C, strain vph1, hits give low values 0.914 | S. cerevisiae deletion strains, locus YOR290C, strain snf2, hits give low values 0.984 | S. cerevisiae deletion strains, locus YOR316C, strain cot1, hits give low values 1.03 | S. cerevisiae deletion strains, locus YPL051W, strain arl3, hits give low values 0.988 | S. cerevisiae deletion strains, locus YPL055C, strain LGE1, hits give low values 1.02 | S. cerevisiae deletion strains, locus YPL078C, strain atp4, hits give low values 0.981 | S. cerevisiae deletion strains, locus YPL106C, strain sse1, hits give low values 0.968 | S. cerevisiae deletion strains, locus YPL240C, strain hsp82, hits give low values 0.997 | S. cerevisiae deletion strains, locus YPL241C, strain CIN2, hits give low values 1 | S. cerevisiae deletion strains, locus YPL256C, strain CLN2, hits give low values 0.987 | S. cerevisiae deletion strains, locus YPR119W, strain clb2, hits give low values 1.02 | S. cerevisiae deletion strains, locus YPR141C, strain kar3, hits give low values 1.03 | S. cerevisiae deletion strains, locus YPR163C, strain tif3, hits give low values 1.02 | S. cerevisiae deletion strains, locus YPR167C, strain met16, hits give low values 1.02 | S. cerevisiae deletion strains, strain wtn01, hits give low values 1.02 | S. cerevisiae strains, strain wild type, hits give low values 1
